In the library only some 2.4% were active in any assay of this set; here they are far more common.
D2 ag-1: activates the human D2 dopamine receptor | P14416 | HEK293 T-REx D2 cells, calcium flux agonist mode | activation, % at 2 µM | 340,000 tested, 0.53% active | AID 485358;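 active means activation over 3 SD above normal in the single-dose calcium agonist read, cut at about 30% in these data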; further: 0% is about no effect
Target sequence (P14416 whole entry, looked up): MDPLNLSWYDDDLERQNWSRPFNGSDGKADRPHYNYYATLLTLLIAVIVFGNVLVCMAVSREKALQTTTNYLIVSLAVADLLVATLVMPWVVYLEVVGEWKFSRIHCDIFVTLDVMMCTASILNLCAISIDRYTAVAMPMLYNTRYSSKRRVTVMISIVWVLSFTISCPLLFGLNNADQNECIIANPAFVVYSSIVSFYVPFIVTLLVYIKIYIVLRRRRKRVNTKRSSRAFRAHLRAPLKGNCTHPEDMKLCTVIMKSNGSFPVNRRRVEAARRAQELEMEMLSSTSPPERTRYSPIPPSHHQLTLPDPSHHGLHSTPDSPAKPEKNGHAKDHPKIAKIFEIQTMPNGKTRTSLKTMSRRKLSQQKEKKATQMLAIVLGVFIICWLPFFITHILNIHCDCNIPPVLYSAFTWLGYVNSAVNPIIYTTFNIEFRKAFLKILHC
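Agonism is scored from calcium flux in a force-coupled, inducible HEK293 cell line expressing D2, read kinetically for 180 s after compound addition against dopamine controls.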
D2 antag: antagonists of human D2 dopamine receptor | inhibition, % at 10 µM | AID 485344 | 340,000 tested, 2% active | HEK293 TREx D2 cells, calcium flux, dopamine EC80; in the data active means inhibition above about 30%; inactive means below that, where a call was filed; further: 0% is about no effect
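Tetracycline-induced HEK293 T-REx cells expressing D2 force-coupled to calcium signalling were dye-loaded, exposed to compound for 180 s, then challenged with an EC80 of dopamine; calcium flux was followed kinetically for a further 180 s.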
D2 PAM-1: human D2 receptor positive allosteric modulation. P14416. DiscoveRx D2 beta-arrestin cells, luminescence, 90 min; 100% = 57 uM dopamine signal. potentiation, % (concentration not given with the values). 360,000 tested, 0.23% active; in the data active means potentiation above about 50%; inconclusive means mostly about 30% to 49%
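PathHunter beta-arrestin assay in DiscoveRx D2 cells. Compounds were added with an EC20 of dopamine (50 nM final) for 90 min at 37 deg C. Luminescence was read 1 h after detection reagent, with 57 uM dopamine as the EC100 control.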
D2 PAM-2: positive allosteric modulators of human D2 dopamine receptor | potentiation, % at 10 µM | 340,000 tested, 0.34% active | HEK293 T-REx D2, calcium flux, EC20 dopamine potentiation | P14416;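 active means potentiation over 3 SD above the plate norm, cut at about 30% in these data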; further: 0% is about no effect
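Tetracycline-induced Hek293 Trex D2 cells, force-coupled to calcium, loaded with no-wash calcium dye. Compound added with 180 s kinetic read for agonism, then EC20 dopamine and a further 180 s read for potentiation.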
D2 ag-2: activates the human D2 dopamine receptor | P14416 | 360,000 tested, 0.084% active | activation, % (no concentration beside the values) | DiscoveRx PathHunter D2 beta-arrestin, luminescence, 90 min; 100% = 57 uM dopamine signal; in the data active means activation above about 40%; inconclusive means between about 15% and that limit
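Agonist mode: compounds alone added to overnight-plated D2 PathHunter cells for 90 min at 37 C, with 57 uM final dopamine (EC100) defining full response. Beta-arrestin recruitment detected by chemiluminescent reagent, read after 1 h at ambient temperature.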
D3 arrestin ag: D3 receptor agonism confirmed, beta-arrestin readout | shares compounds with D2 ag-1 | DiscoveRx D3 beta-arrestin cells, luminescence, 90 min | Potency, µM (doses to about 76.9 µM), without a hit: at the top dose activation, hits mostly activators | 2,300 tested, 4% active;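 further: potency means the concentration at half of the fitted maximal effect; 100% = dopamine control response; nearly all actives have a fitted effect of over 70% in size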
D2 ag-3: counter-screen for D3 agonists: human D2 dopamine receptor agonism | shares compounds with D2 ag-1 | DiscoveRx PathHunter D2 beta-arrestin, luminescence, 90 min; response scale: percent relative to full dopamine signal | Potency, µM (top dose mostly 76.9 µM), inactives show at the top dose activation, usual class: activators | 2,300 tested, 5.9% active | AID 720507; further: potency means the concentration at half of the fitted maximal effect; % of control where 0% means no effect; nearly all actives have a fitted effect of over 70% in size
Numbers without * were called inactive; ? = inconclusive; · = not tested or not shown; ! = not confirmed by another sample. Unless noted, the call rests on the fitted dose curve; in most records, active means well fitted activation curve with a large enough effect; inconclusive means small, poorly fitted or top-dose-only effect; inactive means flat fitted curve, though single readings scatter.

SMILES | D2 ag-1 | D2 antag | D2 PAM-1 | D2 PAM-2 | D2 ag-2 | D3 arrestin ag | D2 ag-3
Cc1ccc(-n2nnnc2SCC(=O)c2c(N)n(C3CC3)c(=O)[nH]c2=O)c(C)c1 | 1 | -8 | 1 | 0 | 0 | 6% | -3%
Cc1nn(-c2ccc3nnc(C)n3n2)c(C)c1CCC(=O)Nc1ccc(OC(F)(F)F)cc1 | 0 | · | · | -6 | · | · | ·
Cc1ccc(C)c(NC(=S)N2CCN(c3ccccn3)CC2)c1 | 19 | -16 | -14 | -5 | -2 | 0% | 3%
COc1ccc(Cl)cc1NC(=O)CCCn1c(C)c2cnn(-c3ccccc3)c(=O)c2c1C | -1 | · | · | 6 | · | · | ·
Clc1ccc(-c2cn3c(n2)SCC3)cc1 | 0 | -12 | -5 | -8 | -5 | · | ·
Cc1ccc(C(=O)NCC(=O)NCC(=O)OCC(=O)c2ccc(F)cc2)cc1 | 49* | 6 | -5 | -20 | 0 | -6% | -5%
CCOc1ccccc1NC(=O)N(C)CCc1c(C)nn(CC)c1C | 0 | · | · | 13 | · | · | ·
COc1ccc(S(=O)(=O)N2CCN(CC(=O)Nc3ccc(Cl)c(C(F)(F)F)c3)CC2)cc1 | 1 | · | · | 12 | · | · | ·
Cc1cc(Cl)c2oc(C(=O)N3CCOCC3)c(C)c2c1 | · | · | -7 | · | -2 | · | ·
Cc1c(O)c(=O)ccn1C | 57*! | 31*! | 6 | -14 | -1 | 0% | -3%
O=C(CC1NCCc2ccccc21)Nc1ccccc1Cl (stereo not drawn) | 12 | -17 | -17 | -11 | -1 | -7% | -6%
CC(=O)c1ccc(NC(=O)C(C)N2CCN(C/C=C/c3ccccc3)CC2)cc1 (stereo not drawn) | 20 | 47* | -24 | -14 | 5 | ? | 2%
COc1ccc(C2c3c(n(C)c4ccccc34)C(=O)N2CC(=O)Nc2cccc(Cl)c2)cc1 (stereo not drawn) | 2 | · | · | 8 | · | · | ·
CCOC(=O)C1(CCOc2ccccc2)CCN(Cc2cccn2-c2ncccn2)CC1 | 0 | -8 | -7 | 3 | 1 | -8% | 3%
Nc1c(Cl)c(Cl)nc(C(=O)OCC(=O)NC2CCCCC2)c1Cl | 64* | 57* | ? | -11 | 53* | 19% | ?
COCc1cc(=O)n2c([nH]c3ccccc32)c1C#N | 0 | 37* | -1 | 10 | 1 | 22% | 6%
COc1ccc(C2C(C(=O)c3cccs3)=C(O)C(=O)N2c2cccc(C)n2)cc1 (stereo not drawn) | -2 | -2 | -13 | 14 | 2 | · | ·
CC(=O)c1ccc(OC(C)C(=O)OCC(=O)NCCc2ccccc2)cc1 (stereo not drawn) | 0 | 18 | 7 | 7 | 1 | 2% | -1%
CCCCN1CCNC[C@@H]1c1ccccc1 | 0 | -8 | -17 | 14 | -1 | -4% | -3%
C/C(=N\NC(=O)C12CCC(C)(C(=O)O1)C2(C)C)c1ccccc1O (stereo not drawn) | 83* | 82* | -9 | -30 | ? | ? | ?
CCCc1cc(=O)[nH]c(SCC(=O)N2c3ccccc3CC2C)n1 (stereo not drawn) | · | · | 10 | · | 2 | · | ·
CC(C)N=c1scc(-c2ccco2)n1/N=C/c1ccc(O)c(O)c1 | 3 | 3 | 15 | -3 | 9 | · | ·
CC(C)(C)CC(C)(C)c1ccc(O)c(CN2CCN(CCC#N)CC2)c1 | 0 | 4 | -19 | -4 | -1 | · | ·
O=C(NCCc1ccccc1)C(=O)NCC(c1cccnc1)N1CCN(c2ccc(F)cc2)CC1 (stereo not drawn) | -2 | · | · | 5 | · | · | ·
COC(=O)C1CCN(Cc2cc(=O)oc3cc(C)c(Cl)cc23)CC1 | 31* | 20 | -3 | -8 | ? | 3.2µM* | 24%
SMILES | D2 ag-1 | D2 antag | D2 PAM-1 | D2 PAM-2 | D2 ag-2 | D3 arrestin ag | D2 ag-3
CCOc1ccccc1N1CCN(CC(O)COc2ccc3c(C)cc(=O)oc3c2)CC1 (stereo not drawn) | 55* | 65* | -6 | -14 | 13 | -4% | 14%
CCN(Cc1ccccc1)S(=O)(=O)c1ccc(-c2coc(C)n2)cc1 | 1 | · | · | -5 | · | · | ·
Cc1cnc(C(=O)Nc2ccc(S(=O)(=O)NCC(C)C)cc2)cn1 | 15 | 36* | -9 | -8 | -2 | 7% | -3%
COc1ccccc1C1C(C(C)=O)=C(C)N=c2s/c(=C\c3cc(OC)c(OC)c(OC)c3)c(=O)n21 (stereo not drawn) | 1 | 3 | 16 | 32* | 2 | · | ·
COc1cc(C(=O)OCc2ccccc2C#N)ccc1OCC(=O)N1CCOCC1 | 0 | 16 | -3 | 6 | 5 | · | ·
O=C(NCCN1CCN(c2ccccc2)CC1)Nc1ccccc1Br | 59* | 76* | -8 | -20 | 0 | 20% | 12%
Cc1ccc(C(=O)CCC(=O)NNC(=O)c2ccccc2O)cc1 | 0 | 10 | -1 | 10 | -2 | -5% | -2%
O=C(CN1CCN(c2ncccn2)CC1)NCc1ccc2c(c1)OCO2 | 56* | 37* | 1 | -23 | ? | 2% | 19%
Cc1ccc(C)c(CN2C(=O)c3ccccc3S(=O)(=O)c3ccc(C(=O)N4CCN(c5ccccn5)CC4)cc32)c1 | · | · | · | -3 | · | · | ·
CCOc1ccc(/C=N/NC(=O)c2nnn(-c3nonc3N)c2-c2cccs2)cc1 | 7 | 16 | -3 | 5 | 3 | 1% | -5%
CN(CCOc1ccccc1Cl)Cc1ccccc1 | 25 | 85* | -3 | -28 | 2 | ? | -3%
CCN(CC)S(=O)(=O)c1ccc(C)c(C)c1 | -1 | -15 | -9 | -7 | -2 | · | ·
COc1cccc(-c2cccc(NC(=O)C3CCN(Cc4ccc(C)o4)CC3)c2)c1 | 1 | -8 | -31 | -13 | 0 | · | ·
COc1ccc([C@H](C)NC[C@H](O)c2ccc(O)c(NC=O)c2)cc1 | 33* | 4 | -17 | -5 | -3 | -1% | 0%
Nc1nc(Nc2ccccc2)sc1C(=O)c1ccccc1 | 12 | -8 | -7 | 5 | 0 | · | ·
COc1cc(Nc2nc(SCc3cccc(Cl)c3)nc3ccccc23)cc(OC)c1 | 0 | · | · | -4 | · | · | ·
Cc1ccc(-n2nc3c(N4CCC(C(=O)NCCC(C)C)CC4)nnc(C)c3c2C)cc1 | 0 | · | · | 4 | · | · | ·
Cc1ccsc1/C=N/NC(=O)c1cccs1 | 1 | 2 | -11 | 7 | -1 | · | ·
O=C(/C=C/c1ccc2c(c1)OCO2)Nc1nc(-c2ccccc2)cs1 | 0 | -10 | -9 | -2 | 0 | · | ·
CCN(CC)c1ccc2cc(C(N)=O)c(=N)oc2c1 | 44* | -10 | 2 | 2 | -2 | -6% | 2%

Screening results as filed in PubChem.
